Measured values reported in ChEMBL document CHEMBL3988442, “University of Dundee, Small-Polar-MMV Screening Library” (2021).
For some assays here: Potency and affinity values are given separately.

How the values were obtained:
Design in all cases: scale not given: direction of the effect not stated beside the values
[1] = biological target: Protein translocase subunit SecA (Escherichia coli (strain K12)) (UniProt P10408); assay: Assay to Identify E. coli SecA ATPase Inhibitors; assay type: functional; settings: 30 µM
Sequence of Protein translocase subunit SecA (Escherichia coli (strain K12)) (P10408 whole entry): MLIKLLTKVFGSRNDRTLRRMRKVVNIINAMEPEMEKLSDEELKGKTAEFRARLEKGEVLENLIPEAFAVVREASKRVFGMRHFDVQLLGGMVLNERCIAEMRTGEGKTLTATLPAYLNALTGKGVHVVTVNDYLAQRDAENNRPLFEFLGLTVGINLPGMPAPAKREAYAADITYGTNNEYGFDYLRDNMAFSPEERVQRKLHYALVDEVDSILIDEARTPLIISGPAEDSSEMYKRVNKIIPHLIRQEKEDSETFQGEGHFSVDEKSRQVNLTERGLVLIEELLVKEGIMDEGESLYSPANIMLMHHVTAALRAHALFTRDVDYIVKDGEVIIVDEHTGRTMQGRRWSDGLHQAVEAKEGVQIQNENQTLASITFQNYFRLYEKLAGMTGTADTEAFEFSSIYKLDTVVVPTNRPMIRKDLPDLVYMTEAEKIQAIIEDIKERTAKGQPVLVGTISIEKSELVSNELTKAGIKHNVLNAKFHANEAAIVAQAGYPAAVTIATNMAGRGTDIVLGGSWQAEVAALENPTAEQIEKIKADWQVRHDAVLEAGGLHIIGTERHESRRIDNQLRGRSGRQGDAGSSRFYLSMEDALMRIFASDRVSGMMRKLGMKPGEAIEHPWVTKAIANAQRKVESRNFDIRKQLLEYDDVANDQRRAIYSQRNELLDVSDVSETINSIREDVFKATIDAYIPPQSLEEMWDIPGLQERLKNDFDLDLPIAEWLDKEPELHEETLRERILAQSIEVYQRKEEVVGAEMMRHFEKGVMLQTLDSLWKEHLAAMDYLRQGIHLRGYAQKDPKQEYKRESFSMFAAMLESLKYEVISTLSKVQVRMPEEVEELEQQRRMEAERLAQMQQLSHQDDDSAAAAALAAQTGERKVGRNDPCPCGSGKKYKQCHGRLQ

[2] = biological target: T1, Ubiquitin-activating enzyme e1, putative (Leishmania donovani (strain BPK282A1)) (UniProt E9BSI1); assay: Leishmania donovani Ubiquitin Activating Enzyme (LdE1); assay type: functional; settings: 30 µM
T1 sequence (whole entry): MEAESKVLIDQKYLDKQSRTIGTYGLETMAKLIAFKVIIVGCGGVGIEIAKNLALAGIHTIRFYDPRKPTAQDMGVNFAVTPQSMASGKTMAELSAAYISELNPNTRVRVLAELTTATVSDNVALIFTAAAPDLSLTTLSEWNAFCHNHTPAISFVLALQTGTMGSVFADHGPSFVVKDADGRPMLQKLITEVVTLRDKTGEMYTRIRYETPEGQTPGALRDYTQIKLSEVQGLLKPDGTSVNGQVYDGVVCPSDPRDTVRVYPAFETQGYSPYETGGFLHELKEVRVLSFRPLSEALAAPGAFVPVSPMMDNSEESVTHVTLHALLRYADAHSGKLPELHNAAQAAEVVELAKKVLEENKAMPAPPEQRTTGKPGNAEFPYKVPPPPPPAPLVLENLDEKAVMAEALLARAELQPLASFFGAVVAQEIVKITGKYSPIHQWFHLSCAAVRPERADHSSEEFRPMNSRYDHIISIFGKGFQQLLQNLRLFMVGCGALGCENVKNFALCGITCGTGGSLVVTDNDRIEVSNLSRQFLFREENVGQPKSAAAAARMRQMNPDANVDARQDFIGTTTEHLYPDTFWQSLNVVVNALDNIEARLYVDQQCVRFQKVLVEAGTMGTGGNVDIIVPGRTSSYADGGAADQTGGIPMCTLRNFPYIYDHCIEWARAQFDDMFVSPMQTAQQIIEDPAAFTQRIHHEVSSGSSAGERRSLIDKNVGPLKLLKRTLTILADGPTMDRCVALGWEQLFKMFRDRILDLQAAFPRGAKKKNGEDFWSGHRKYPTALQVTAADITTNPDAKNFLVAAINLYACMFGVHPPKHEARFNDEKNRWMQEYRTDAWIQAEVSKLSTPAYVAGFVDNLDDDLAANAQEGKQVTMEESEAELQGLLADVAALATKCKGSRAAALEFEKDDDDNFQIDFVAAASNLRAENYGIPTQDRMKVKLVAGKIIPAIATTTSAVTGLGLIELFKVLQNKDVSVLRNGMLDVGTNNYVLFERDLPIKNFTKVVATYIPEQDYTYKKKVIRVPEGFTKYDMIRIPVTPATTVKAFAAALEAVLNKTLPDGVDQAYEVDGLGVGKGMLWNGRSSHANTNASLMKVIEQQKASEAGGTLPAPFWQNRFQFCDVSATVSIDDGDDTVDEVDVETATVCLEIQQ

[3] = biological target: AMP-activated protein kinase, AMPK (Homo sapiens) (UniProt P54646+O43741+P54619+Q9UGJ0+Q9Y478+Q13131+Q9UGI9); assay: AMP-dependent Kinase enzyme assay. An in vitro enzyme assay that detects ADP turnover that is directly proportional to AMPK activity. This uses naive AMPK that is activated during the assay with MK-8722; assay type: functional; settings: 30 µM
[4] = biological target: Sialic acid-binding Ig-like lectin 9 (Homo sapiens) (UniProt Q9Y336); assay: Hs-Siglec9 ALPHAscreen SOP 20170721; settings: 10 µM
Sequence of Sialic acid-binding Ig-like lectin 9 (Homo sapiens) (Q9Y336 whole entry): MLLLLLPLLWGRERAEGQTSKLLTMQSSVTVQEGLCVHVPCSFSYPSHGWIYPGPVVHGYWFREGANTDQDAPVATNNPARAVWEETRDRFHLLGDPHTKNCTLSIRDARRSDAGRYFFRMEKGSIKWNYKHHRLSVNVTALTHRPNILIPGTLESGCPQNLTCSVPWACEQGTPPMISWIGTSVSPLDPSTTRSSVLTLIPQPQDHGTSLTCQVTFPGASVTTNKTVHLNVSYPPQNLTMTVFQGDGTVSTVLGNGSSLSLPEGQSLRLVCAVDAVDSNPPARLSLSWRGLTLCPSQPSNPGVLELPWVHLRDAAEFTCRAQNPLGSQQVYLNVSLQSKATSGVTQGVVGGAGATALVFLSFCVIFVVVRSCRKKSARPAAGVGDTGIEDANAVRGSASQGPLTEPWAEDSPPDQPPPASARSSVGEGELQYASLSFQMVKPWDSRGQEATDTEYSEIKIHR

Trypanosoma cruzi = assay: Trypanosoma cruzi phosphomannomutase and mannose-1-phosphate guanylyltransferase assay; assay type: functional; settings: 10 µM
[5] = biological target: T2, Arginase-2, mitochondrial (Homo sapiens) (UniProt P78540); assay: in vitro enzyme assay to detect the production of urea directly proportional to the activity of Arginase II; assay type: functional; settings: 33.3 µM; also: in the data most compounds retested in dose-response had high values
T2 sequence (whole entry): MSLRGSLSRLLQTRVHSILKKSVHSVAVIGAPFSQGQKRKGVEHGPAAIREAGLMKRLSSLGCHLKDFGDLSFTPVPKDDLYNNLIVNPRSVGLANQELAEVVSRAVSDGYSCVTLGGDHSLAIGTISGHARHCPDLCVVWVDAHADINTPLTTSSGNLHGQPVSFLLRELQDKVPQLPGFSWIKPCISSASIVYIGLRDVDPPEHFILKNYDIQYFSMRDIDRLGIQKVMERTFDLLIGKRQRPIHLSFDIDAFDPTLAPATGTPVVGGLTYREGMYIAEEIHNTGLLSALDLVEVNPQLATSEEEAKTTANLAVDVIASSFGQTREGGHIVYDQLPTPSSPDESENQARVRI

[6] = biological target: T3, Proteasome subunit beta (Trypanosoma cruzi) (UniProt O96673); assay: Trypanosoma cruzi proteasome chymotrypsin-like activity (TcProtChymo) assay.; also: in the data most compounds retested in dose-response had high values; assay type: functional; settings: 9.37 µM
T3 sequence (whole entry): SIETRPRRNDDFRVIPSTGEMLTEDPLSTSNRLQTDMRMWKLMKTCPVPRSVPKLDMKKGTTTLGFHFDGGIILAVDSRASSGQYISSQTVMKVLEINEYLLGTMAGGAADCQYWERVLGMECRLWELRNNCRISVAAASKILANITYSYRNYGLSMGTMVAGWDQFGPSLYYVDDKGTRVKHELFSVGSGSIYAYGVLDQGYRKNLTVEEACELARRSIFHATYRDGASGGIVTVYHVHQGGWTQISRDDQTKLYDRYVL

Homo sapiens = species: Homo sapiens; assay: To identify inhibition of the IFN signalling (Jak-Stat) pathway via expression of an eGFP reporter gene under the control of an IFN-stimulated response element (ISRE) containing MxA promoter.; assay type: functional; settings: 30 µM
[7] = biological target: T4, Tyrosyl-tRNA synthetase, putative (Trypanosoma cruzi (strain CL Brener)) (UniProt Q4DSP6); assay: Trypanosoma cruzi tyrosyl tRNA synthetase (TcYRS) _High Tyrosine SOP; assay type: functional; settings: 30 µM; also: in the data most compounds retested in dose-response had high values
T4 sequence (whole entry): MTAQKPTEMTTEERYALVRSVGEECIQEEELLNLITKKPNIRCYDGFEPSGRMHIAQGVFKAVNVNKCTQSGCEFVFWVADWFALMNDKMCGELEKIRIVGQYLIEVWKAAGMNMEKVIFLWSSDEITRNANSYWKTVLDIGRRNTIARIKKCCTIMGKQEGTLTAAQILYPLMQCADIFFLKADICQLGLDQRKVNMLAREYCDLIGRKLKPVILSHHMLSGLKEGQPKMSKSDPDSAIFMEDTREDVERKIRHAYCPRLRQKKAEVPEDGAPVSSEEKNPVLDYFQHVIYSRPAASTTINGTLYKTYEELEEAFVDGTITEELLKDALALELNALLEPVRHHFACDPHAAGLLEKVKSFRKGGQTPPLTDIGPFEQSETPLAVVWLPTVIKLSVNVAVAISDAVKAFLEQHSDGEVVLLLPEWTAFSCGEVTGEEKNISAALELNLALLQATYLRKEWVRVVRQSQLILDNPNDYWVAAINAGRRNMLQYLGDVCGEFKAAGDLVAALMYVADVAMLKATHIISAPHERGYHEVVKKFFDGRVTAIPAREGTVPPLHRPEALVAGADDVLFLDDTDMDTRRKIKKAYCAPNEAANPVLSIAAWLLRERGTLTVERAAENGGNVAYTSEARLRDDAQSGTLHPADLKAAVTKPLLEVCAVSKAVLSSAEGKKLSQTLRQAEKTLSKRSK

[8] = biological target: T4, Tyrosyl-tRNA synthetase, putative (Trypanosoma cruzi (strain CL Brener)); assay: Trypanosoma cruzi tyrosyl tRNA synthetase (TcYRS) SOP; assay type: functional; settings: 30 µM
[9] = biological target: Chromo domain-containing protein 1 (Saccharomyces cerevisiae (strain ATCC 204508 / S288c) (Baker's yeast)) (UniProt P32657); assay: ScCHD-1 Enzyme Inhibition Assay; assay type: functional; settings: 30 µM; also: in the data most compounds retested in dose-response had high values
Sequence of Chromo domain-containing protein 1 (Saccharomyces cerevisiae (strain ATCC 204508 / S288c) (Baker's yeast)) (P32657 whole entry, the tested form may be a part): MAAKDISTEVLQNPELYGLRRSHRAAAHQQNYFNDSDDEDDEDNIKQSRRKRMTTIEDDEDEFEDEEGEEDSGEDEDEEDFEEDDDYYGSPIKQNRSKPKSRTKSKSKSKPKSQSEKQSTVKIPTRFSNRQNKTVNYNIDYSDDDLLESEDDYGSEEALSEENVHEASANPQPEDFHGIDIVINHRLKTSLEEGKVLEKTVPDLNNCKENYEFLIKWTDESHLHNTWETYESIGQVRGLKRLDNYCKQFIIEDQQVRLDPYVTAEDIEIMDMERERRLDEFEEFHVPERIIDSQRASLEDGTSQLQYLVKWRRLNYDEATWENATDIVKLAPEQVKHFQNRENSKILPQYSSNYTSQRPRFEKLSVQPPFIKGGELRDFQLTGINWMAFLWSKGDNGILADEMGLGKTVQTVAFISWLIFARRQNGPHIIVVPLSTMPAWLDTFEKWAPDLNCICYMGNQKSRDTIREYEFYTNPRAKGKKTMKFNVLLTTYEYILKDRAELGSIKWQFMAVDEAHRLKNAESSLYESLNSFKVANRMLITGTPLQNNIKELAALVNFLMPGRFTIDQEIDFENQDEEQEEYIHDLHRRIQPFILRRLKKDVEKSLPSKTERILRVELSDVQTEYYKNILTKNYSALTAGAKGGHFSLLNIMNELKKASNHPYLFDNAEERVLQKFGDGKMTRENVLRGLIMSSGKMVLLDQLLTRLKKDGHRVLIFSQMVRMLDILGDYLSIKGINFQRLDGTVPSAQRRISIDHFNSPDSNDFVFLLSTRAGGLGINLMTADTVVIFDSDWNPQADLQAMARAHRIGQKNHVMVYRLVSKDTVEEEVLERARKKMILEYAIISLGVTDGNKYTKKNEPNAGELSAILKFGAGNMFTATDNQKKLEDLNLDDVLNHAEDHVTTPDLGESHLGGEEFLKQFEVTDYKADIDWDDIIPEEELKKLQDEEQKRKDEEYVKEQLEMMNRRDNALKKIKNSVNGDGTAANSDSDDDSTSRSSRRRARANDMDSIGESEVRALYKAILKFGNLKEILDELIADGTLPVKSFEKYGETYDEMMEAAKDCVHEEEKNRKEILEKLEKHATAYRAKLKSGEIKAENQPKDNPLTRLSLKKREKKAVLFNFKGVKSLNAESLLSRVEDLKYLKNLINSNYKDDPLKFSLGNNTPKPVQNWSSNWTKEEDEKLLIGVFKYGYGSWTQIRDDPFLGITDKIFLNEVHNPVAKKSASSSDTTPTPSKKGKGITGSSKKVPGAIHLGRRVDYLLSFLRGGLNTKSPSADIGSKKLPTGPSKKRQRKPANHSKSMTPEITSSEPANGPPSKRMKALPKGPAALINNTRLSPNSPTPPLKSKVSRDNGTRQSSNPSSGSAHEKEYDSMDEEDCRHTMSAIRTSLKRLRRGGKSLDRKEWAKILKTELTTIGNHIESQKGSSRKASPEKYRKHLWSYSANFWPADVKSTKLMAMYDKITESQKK

| SMILES | Percent Effect [1] | Percent Effect [2] | Percent Effect [3] | Percent Effect [4] | Percent Effect (Trypanosoma cruzi) | Percent Effect [5] | Percent Effect [6] | Percent Effect (Homo sapiens) | Percent Effect [7] | Percent Effect [8] | Percent Effect [9] |
| --- | --- | --- | --- | --- | --- | --- | --- | --- | --- | --- | --- |
| COC(=O)c1cccc(NC(=O)CCn2nc(-c3cccs3)oc2=O)c1 | -5.54% | 10.8% | 11.1% | -7.27% | -5.11% | -4.25% | 5.92% | 7.13% | 0% | 6.1% | -3.3% |
| CN1CCN(C(=O)Cc2cccc(F)c2)Cc2cccnc21 | -3.84% | 2.6% | -0.44% | 1.15% | 8.55% | -9.65% | -0.499% | 6.92% | 2.15% | 3.7% | -6.06% |
| CC(c1ccco1)N(C)Cc1nc2c(cnn2C)c(=O)[nH]1 (stereo unspecified) | -2.49% | 24.3% | -5.7% | 5.24% | 3.44% | 2.77% | 15.1% | 11.7% | -8.91% | 28.1% | -9.16% |
| O=C1OC2(CCN(C3CCCOC3)CC2)CN1CCc1ccccc1 (stereo unspecified) | -0.187% | 7.79% | -6.88% | 5.02% | -3.64% | -11% | 14% | 15.6% | 3.23% | 6.17% | 0.643% |
| Cc1noc2nc(C3CCN(CC4=CCCOC4)CC3)cc(C(F)F)c12 | -1.97% | 6.76% | 13.4% | 0.663% | -3.56% | -3.02% | 3.28% | 2.72% | 7.53% | 11.7% | -11.7% |
| O=C(N[C@@H]1CN(Cc2ccccc2)C[C@@H]2CCCO[C@@H]21)C1CC1 | 3.31% | 10.7% | 0.707% | 7.92% | -2.32% | -49.3% | 4.96% | -2.02% | 7.29% | 22.5% | -7.85% |
| CN(CC(=O)N1CCCC1Cn1cccn1)C1CC1 (stereo unspecified) | -4.84% | 10.1% | -1.88% | 13.2% | 1.04% | 0% | -0.0819% | 3.19% | 1.48% | 8.86% | -3.87% |
| CC(C)NC(=O)c1ccc2c(c1)nc1n2CCN(c2ccccc2)C1 | -1.74% | -17.3% | 16.6% | 5.54% | -1.97% | -9.68% | 15.3% | -10.5% | 26.5% | 33.3% | -10.5% |
| Cc1cnc(CNc2c(F)cccc2-n2cccn2)o1 | 3.66% | 12.5% | -4.76% | 5.6% | -8.46% | 2.65% | 13.7% | 5.49% | 4.21% | 5.13% | 101% |
| CN(C)c1ncc(CN2CCC(c3nnsc3S(C)(=O)=O)CC2)cn1 | -2.31% | -1.35% | 11.6% | -0.17% | -3.36% | 0.232% | 4.37% | 12.1% | 3.23% | 1.3% | -9.61% |
| Cc1nc(C2CCCN2CC(=O)N(Cc2ccsc2)C2CC2)no1 (stereo unspecified) | -3.4% | -8.11% | -3.86% | 2.75% | 5.48% | -4.99% | 10.6% | 25.6% | 14.8% | 18.3% | -5.35% |
| Cc1nc(C)n(CC2CCCN2CCCc2ccccc2)n1 (stereo unspecified) | -1.6% | -11% | -0.4% | 3.43% | 1.96% | 1.82% | 7.1% | -8.87% | 8.6% | 5% | -1.02% |
| Cc1nc(C(=O)N2CCCC2c2c(C)nn(C)c2C)ccc1C#N (stereo unspecified) | -5.64% | -1.27% | 7.49% | 4.58% | -2.36% | 1.07% | 16.1% | 4.46% | 0% | 2.53% | 10.7% |
| CCS(=O)(=O)N1CCC2(CC(=O)N(c3cccc(C)c3)C2)C1 (stereo unspecified) | -2.42% | 8% | -0.745% | 0.841% | 1.54% | -48.9% | 8.21% | -25.8% | 8.33% | 27.5% | -6.79% |
| CN1CCN(C(=O)c2cncc(CC3CCCN(C)C3)c2)CC1 (stereo unspecified) | -3.41% | 9.46% | 5.47% | 12% | -8.3% | -7.66% | 12% | 15.9% | 1.07% | 1.3% | -9.97% |
| COc1ccc(-c2nc(CN3CCN(CCO)CC3)co2)cc1 | -2.39% | 20.8% | -11.9% | -1.67% | 8.8% | 4.98% | 15.2% | 29% | 5.83% | 24.4% | -9.19% |
